Results filed as inconclusive are left out. Where a call stands in place of a potency, no number is given. Active and inactive are the calls of the source. The call rests on the fitted dose curve; in most records, active means well fitted inhibition curve with a large enough effect in the repeat runs; inconclusive means weak or mixed curves; inactive means no such curve, though single readings can be large or run the other way.
molecular target: Cytochrome P450 2C19 (Homo sapiens) (UniProt P33261); experiment: Cytochrome P450 Family 2 Subfamily C Member 19 (CYP2C19) small molecule antagonists: luciferase reporter qHTS assay (AID 1671197); details: P450-Glo CYP2C19 enzyme, luciferin luminescence, 1 h; series mostly up to 52.9 µM; further: nearly all actives have a fitted effect of over 65% in size
Sequence (P33261 whole entry, looked up): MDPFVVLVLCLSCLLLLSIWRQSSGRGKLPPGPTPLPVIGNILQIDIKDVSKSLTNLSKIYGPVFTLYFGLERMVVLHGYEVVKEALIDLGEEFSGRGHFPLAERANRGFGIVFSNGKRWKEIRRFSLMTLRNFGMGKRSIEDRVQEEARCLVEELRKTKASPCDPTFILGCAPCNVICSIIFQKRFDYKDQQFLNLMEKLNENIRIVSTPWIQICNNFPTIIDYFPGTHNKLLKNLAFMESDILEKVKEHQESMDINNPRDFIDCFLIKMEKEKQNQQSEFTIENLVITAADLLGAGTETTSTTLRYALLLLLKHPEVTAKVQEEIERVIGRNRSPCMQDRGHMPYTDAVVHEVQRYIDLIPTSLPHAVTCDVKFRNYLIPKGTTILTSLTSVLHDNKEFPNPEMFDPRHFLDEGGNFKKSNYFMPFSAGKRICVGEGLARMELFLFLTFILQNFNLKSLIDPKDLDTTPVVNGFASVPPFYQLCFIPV
Text: National Center for Advancing Translational Sciences [NCATS]
U.S. Environmental Protection Agency [EPA]
National Institutes of Environmental Health Sciences [NIEHS]
National Toxicology Program [NTP]
U.S. Food and Drug Administration [FDA]
Cytochrome P450 (CYP) enzymes are membrane-bound hemeproteins that play a key role in metabolism of drugs and xenobiotics. Evaluation of the effect of chemicals on CYP isozymes is useful to minimize the adverse drug reactions and toxicities in drug development process. Tox21 chemicals were tested for their effect on CYP enzyme activities by using P450-Glo (TM) screening systems (Promega Corporation, Madison, WI). These systems provide a luminescent method containing proluciferin substrates and are converted to luciferin products by CYP isozymes. The luciferin products formed are detected with a luciferin detection reagent, and the amount of light produced is proportional to CYP activity. P450-Glo (TM) CYP2C19 screening system (Catalog. No. V9880) was used to detect the compounds that interfere in CYP2C19 activity. The positive control compound used for CYP2C19 assay is ketoconazole (Sigma-Aldrich, St. Louis, MO).
Tox21 Assay Protocol Summary:
Two ul of enzyme-substrate mix was dispensed into medium binding white/solid 1536-well plates (Greiner Bio-One North America Inc., Monroe, NC) using a BioRaptr Flying Reagent Dispenser (FRD, Beckman Coulter, Brea, CA). Compounds dissolved in DMSO and positive control (ketoconazole) were transferred to the assay plates at 23 nl using a Pintool station (Wako, San Diego, CA). The assay plates were incubated at room temperature for 10 min. Then 2 ul of NADPH regeneration solution was added to each well of the assay plates using an FRD and incubated at 37C for 1 h. The reaction was stopped by adding 4 ul of detection reagent using an FRD and after 20 min incubation at room temperature the luminescence signal was measured using a ViewLux plate reader (Perkin Elmer, Shelton, CT). Data were expressed as relative luminescence units.
Potency means the concentration at half of the fitted maximal effect.

SMILES	Potency
O=C1OC(CN2CCOCC2)CN1/N=C/c1ccc([N+](=O)[O-])o1 (stereo not given)	inactive
CCCCC	inactive
Cc1ccc(C(C)OC(=O)C2(C)CCC(C(=O)O)C2(C)C)cc1 (stereo not given)	inactive
CC1=CC=C(C(C)C)CC1	35.6 µM (active)
CN(C)CCN(Cc1ccsc1)c1ccccn1	inactive
C=C1C(=C/C=C2\CCC[C@]3(C)[C@@H]([C@H](C)/C=C/[C@@H](O)C4CC4)CC[C@@H]23)C[C@@H](O)C[C@@H]1O	7.76 µM (active)
C=C1[C@H]2CC[C@@H]3[C@H]2C(C)(C)CCC[C@]13C	inactive
CCCCOC(=O)CCCCCCCC(=O)OCCCC	35.6 µM (active)
Cc1cccc(C)c1OCC(=O)N[C@@H](Cc1ccccc1)[C@@H](O)C[C@H](Cc1ccccc1)NC(=O)[C@H](C(C)C)N1CCCNC1=O	21.9 µM (active)
O=S(=O)(Oc1ccc(Cl)cc1)c1ccccc1	0.894 µM (active)
C=C(C)C(=O)OCCOCC	80 µM (active)
C=CCOC(=O)CCC1CCCCC1	inactive
CC(C)CC(=O)C1C(=O)c2ccccc2C1=O	39.9 µM (active)
CCCCC(CC)COC(=O)COc1ccc(Cl)cc1Cl (stereo not given)	20.3 µM (active)
CCN(CC)c1ccc(C(=C2C=CC(=[N+](CC)CC)C=C2)c2cc(S(=O)(=O)O)ccc2S(=O)(=O)[O-])cc1	12.3 µM (active)
COC(C)OC	inactive
COc1cc(Cl)ccc1Oc1ccc(Cl)cc1Cl	1.23 µM (active)
CCCCCCCCCCCc1ccccc1	inactive
COCC(C)OC(C)=O (stereo not given)	inactive
COc1ccc(C(=O)Nc2nc3ccccc3c(NCc3ccccc3)c2C#N)cc1	17.8 µM (active)

SMILES	Potency
CN1C[C@H]2c3ccccc3Oc3ccc(Cl)cc3[C@@H]2C1	inactive
CC(=O)c1cccc([N+](=O)[O-])c1	inactive
CCOCC(O)COc1ccc(NC(=O)CC[S+](C)C)cc1 (stereo not given)	inactive
CCCCCCCCCCCCCCCCOS(=O)(=O)O	inactive
Nc1c(CC(=O)O)cccc1C(=O)c1ccc(Br)cc1	inactive
CCOC(=O)COC(=O)c1cc(Oc2ccc(C(F)(F)F)cc2Cl)ccc1[N+](=O)[O-]	11.2 µM (active)
COc1ccc(S(=O)(=O)N2C(=O)[C@@](c3ccccc3OC)(N3C[C@H](O)C[C@H]3C(=O)N(C)C)c3cc(Cl)ccc32)c(OC)c1	31.7 µM (active)
COc1ccnc(CS(=O)c2nc3ccc(OC(F)F)cc3[nH]2)c1OC (stereo not given)	13.8 µM (active)
Cn1c(=O)cc(Oc2ccc(F)cc2F)c2cnc(NCC(C)(C)O)nc21	71 µM (active)
CC1CCC(=O)C1=O (stereo not given)	inactive
O=[N+]([O-])c1ccc(NCCO)c(OCCO)c1	inactive
CC(C)Cc1ccc(C(C)C(=O)OCc2ccccn2)cc1 (stereo not given)	7.76 µM (active)
CNC(=O)CN(CCN(CCN(CC(=O)[O-])CC(=O)NC)CC(=O)[O-])CC(=O)[O-].O.[Gd+3]	inactive
CN1CCC(N(Cc2cccs2)c2ccccc2)CC1	inactive
O=C(Nc1ccc(S(=O)(=O)N2CCOCC2)cc1)c1cc(Cl)ccc1NS(=O)(=O)c1ccc(Cl)s1	38.9 µM (active)
ClCCOCCOCCCl	inactive
COC(C)(C)CCO	inactive
CCc1cc(C2=C(C(=O)O)N(c3ccccc3C(F)(F)F)S(=O)(=O)c3ccccc32)cc2c1OCO2	78.7 µM (active)
CCCCC1=NC2(CCCC2)C(=O)N1Cc1ccc(-c2ccccc2-c2nn[nH]n2)cc1	inactive
CCOc1ccc(N=Nc2ccc(/C=C/c3ccc(N=Nc4ccc(OCC)cc4)cc3S(=O)(=O)O)c(S(=O)(=O)O)c2)cc1	inactive

Reference: PubChem BioAssay (Tox21)
